# Active and inactive are the calls of the source. Unless noted, no rule for the calls is given here.
# What was measured:
# [1] = compounds binding Alexa647 anti-His antibody – biochemical, small-molecule microarray, 635 nm fluorescence, artefact control for SMM control protein annotation, primary screen (AID 1128); settings: higher = more signal;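 also: score merges feature fluorescence with signal-to-noise for each printed compound spot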
# [2] = tested on: Human papillomavirus type 1a E7 protein (residues 1-88); test: HPV1a E7 small-molecule binders, primary screen, biochemical, small-molecule microarray, residues 1-88, 635 nm (AID 1129); settings: small-molecule microarray binding, fluorescence 635 nm; higher = more signal
# [3] = biological target: Focal adhesion kinase 1 (Homo sapiens) (UniProt Q05397); test: PTK2 protein binding on printed compound slides – biochemical, small-molecule microarray, 635/667 nm fluorescence, BSA, DTT, primary screen (AID 1130); settings: 635 nm fluorescence, higher = more signal;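 also: composite of spot emission at 667 nm and signal to noise over triplicate slides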
# [4] = tested on: Fibrinogen (Alexa647-labelled); test: Alexa647-fibrinogen binding to printed small molecules – biochemical, small-molecule microarray, 635/667 nm fluorescence, artefact control for SMM control-protein annotation, profiling panel (AID 1131); settings: fibrinogen-A647 binding fluorescence, higher = more signal;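 also: z-score merges 667 nm fluorescence with per-spot signal-to-noise over triplicate slides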
# [5] = biological target: Follistatin (Homo sapiens) (UniProt P19883); test: FST protein binding to printed compounds – biochemical, small-molecule microarray, 635/667 nm fluorescence, primary screen (AID 1132); settings: 635 nm fluorescence, higher = more signal
# [6] = biological target: Fibroblast growth factor 2 (Homo sapiens) (UniProt P09038); test: basic fibroblast growth factor binding to printed compounds – biochemical, small-molecule microarray, 635/667 nm fluorescence, primary screen (AID 1133); settings: FGF2, fluorescence 635/667, higher = more signal
# [7] = JC-1 mitochondrial potential readout, lung cancer cells – cell-based, A549, JC-1 fluorescence, basal, 24 h, 100 nL, profiling panel (AID 1138); settings: higher = more signal;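 also: A549 lung adenocarcinoma cells under basal conditions with no added stimulus; test concentration not given here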
# Lefty1 = Lefty1 protein binding to printed compounds – biochemical, small-molecule microarray, 635/667 nm fluorescence, primary screen (AID 1139); settings: fluorescence 635/667, higher = more signal
# [8] = tested on: wheat germ agglutinin (Triticum aestivum), Alexa647-labelled; test: Alexa647-WGA lectin binding to printed small molecules – biochemical, small-molecule microarray, 635/667 nm fluorescence, artefact control for SMM control-protein annotation, profiling panel (AID 1140); settings: WGA-A647 binding, 635 nm fluorescence, higher = more signal;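 also: score merges 667 nm feature emission with signal to noise over triplicate slides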
# [9] = biological target: Luciferin 4-monooxygenase (Photinus pyralis) (UniProt P08659); test: inhibition of purified Photinus pyralis luciferase – biochemical, luminescence, purified enzyme, 2006 set, primary screen (AID 1141); settings: purified firefly luciferase, SteadyGlo luminescence, 30 min; higher = more signal, called active from +8 up or from −8 down;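 also: cell-free assay with purified firefly luciferase at 100 ng per well in PBS; test concentration not given here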
# [10] = tested on: Wnt5a (protein binding on small-molecule microarray); test: small molecules binding Wnt5a protein – biophysical, small-molecule microarray, 635/667 nm fluorescence, primary screen (AID 1142); settings: 635 nm fluorescence, higher = more signal;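 also: fluorescence read at 667 nm with signal to noise per printed feature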
# [11] = ATP-based viability of Huh7 replicon cells – cell-based, CellTiter-Glo luminescence, basal, 48 h, cytotoxicity control for HCV replication inhibitor project, primary screen (AID 1143); settings: higher = more signal, called active from +8 up or from −8 down;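 also: Huh7 hepatoma cells carrying a hepatitis C replication reporter with no stimulus; test concentration not given here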
# [12] = Pseudomonas biofilm growth suppression – PAO1 strain, BacTiter-Glo luminescence, LB-PBS, primary screen (AID 1144); settings: P. aeruginosa PAO1 biofilm, 12 h, higher = more signal
# [13] = basal CRE-LacZ reporter activity in PC12 – cell-based, unstimulated, primary screen (AID 1145); settings: no forskolin, luminescence, 4.5 h, higher = more signal, called active from +8 up or from −8 down
# [14] = forskolin-driven CRE-LacZ activity in PC12 – cell-based, CRE-LacZ reporter, forskolin-stimulated, primary screen (AID 1146); settings: luminescence, 4.5 h, higher = more signal, called active from +8 up or from −8 down;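 also: PC12 cells with 6xCRE LacZ reporter stimulated by forskolin 10 µM; beta-galactosidase reporter signal reflecting CREB driven transcription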
# [15] = biological target: Streptavidin (Streptomyces avidinii) (UniProt P22629); test: compounds binding control protein streptavidin – biophysical, small-molecule microarray, 635/667 nm fluorescence, artefact control for SMM compound annotation, primary screen (AID 1147); settings: higher = more signal;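 also: signal reflects streptavidin binding to arrayed compounds as a control protein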
# [16] = probe aInhba binding on compound microarray – biochemical, small-molecule microarray, 635/667 nm fluorescence, primary screen (AID 1148); settings: higher = more signal;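 also: score merges 667nm spot fluorescence with signal-to-noise for antibody binding to printed compounds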
# Torsin-1A (Homo sapiens) [17] = biological target: Torsin-1A (Homo sapiens) (UniProt O14656); test: TOR1A wild-type binding on microarray – cell lysate, small-molecule microarray, lysate, 635/667 nm, primary screen (AID 1149); settings: COS7 hTOR1A-WT lysate, 635 nm fluorescence, higher = more signal
# Torsin-1A (Homo sapiens) [18] = biological target: Torsin-1A (Homo sapiens) (UniProt O14656); test: torsin A mutant lysate binding on microarrays – cell lysate, small-molecule microarray, COS7 lysate, 635/667 nm fluorescence, primary screen (AID 1150); settings: COS7 hTOR1A mutant lysate, 635 nm fluorescence, higher = more signal;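 also: score pools 667 nm emission and signal to noise measuring lysate protein binding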
# [19] = tested on: Sonic hedgehog protein (Shh); test: Sonic hedgehog microarray binding compounds – biochemical, small-molecule microarray, 635/667 nm fluorescence, primary screen (AID 1151); settings: 635 nm fluorescence, higher = more signal;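 also: Shh protein binding to compounds spotted on small-molecule microarray slides; score combines spot fluorescence intensity with signal-to-noise across triplicate slides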
# Sequence of Streptavidin (Streptomyces avidinii) (P22629 whole entry, looked up): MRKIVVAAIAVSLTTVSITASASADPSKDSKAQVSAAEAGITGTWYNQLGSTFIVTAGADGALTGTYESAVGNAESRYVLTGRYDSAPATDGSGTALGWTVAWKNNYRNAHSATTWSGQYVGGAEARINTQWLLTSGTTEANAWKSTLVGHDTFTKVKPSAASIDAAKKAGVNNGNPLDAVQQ
# Sequence of Follistatin (Homo sapiens) (P19883 whole entry, looked up): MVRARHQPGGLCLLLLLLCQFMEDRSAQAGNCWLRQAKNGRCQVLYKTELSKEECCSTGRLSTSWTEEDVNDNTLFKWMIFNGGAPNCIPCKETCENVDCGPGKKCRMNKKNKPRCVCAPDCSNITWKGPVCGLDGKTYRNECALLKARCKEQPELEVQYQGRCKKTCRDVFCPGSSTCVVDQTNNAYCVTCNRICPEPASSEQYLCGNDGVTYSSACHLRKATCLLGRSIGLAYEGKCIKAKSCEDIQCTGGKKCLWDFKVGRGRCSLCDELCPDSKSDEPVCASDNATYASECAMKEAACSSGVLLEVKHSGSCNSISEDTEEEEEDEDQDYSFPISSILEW
# Sequence of Luciferin 4-monooxygenase (Photinus pyralis) (P08659 whole entry, looked up): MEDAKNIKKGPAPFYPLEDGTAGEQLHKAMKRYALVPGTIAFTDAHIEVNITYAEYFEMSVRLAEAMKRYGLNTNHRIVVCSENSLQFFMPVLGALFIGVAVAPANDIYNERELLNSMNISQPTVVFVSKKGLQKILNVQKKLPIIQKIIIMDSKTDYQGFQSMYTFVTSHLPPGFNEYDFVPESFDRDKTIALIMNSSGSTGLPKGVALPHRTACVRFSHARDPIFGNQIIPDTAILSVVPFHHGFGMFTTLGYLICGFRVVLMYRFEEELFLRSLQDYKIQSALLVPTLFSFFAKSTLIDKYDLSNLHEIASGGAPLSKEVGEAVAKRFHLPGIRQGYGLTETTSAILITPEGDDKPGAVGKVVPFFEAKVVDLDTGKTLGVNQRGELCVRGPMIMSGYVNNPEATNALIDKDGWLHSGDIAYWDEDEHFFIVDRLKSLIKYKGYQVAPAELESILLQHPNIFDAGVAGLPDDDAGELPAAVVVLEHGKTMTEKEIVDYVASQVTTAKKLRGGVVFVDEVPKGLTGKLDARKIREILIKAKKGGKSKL
# Sequence of Focal adhesion kinase 1 (Homo sapiens) (Q05397 whole entry, looked up): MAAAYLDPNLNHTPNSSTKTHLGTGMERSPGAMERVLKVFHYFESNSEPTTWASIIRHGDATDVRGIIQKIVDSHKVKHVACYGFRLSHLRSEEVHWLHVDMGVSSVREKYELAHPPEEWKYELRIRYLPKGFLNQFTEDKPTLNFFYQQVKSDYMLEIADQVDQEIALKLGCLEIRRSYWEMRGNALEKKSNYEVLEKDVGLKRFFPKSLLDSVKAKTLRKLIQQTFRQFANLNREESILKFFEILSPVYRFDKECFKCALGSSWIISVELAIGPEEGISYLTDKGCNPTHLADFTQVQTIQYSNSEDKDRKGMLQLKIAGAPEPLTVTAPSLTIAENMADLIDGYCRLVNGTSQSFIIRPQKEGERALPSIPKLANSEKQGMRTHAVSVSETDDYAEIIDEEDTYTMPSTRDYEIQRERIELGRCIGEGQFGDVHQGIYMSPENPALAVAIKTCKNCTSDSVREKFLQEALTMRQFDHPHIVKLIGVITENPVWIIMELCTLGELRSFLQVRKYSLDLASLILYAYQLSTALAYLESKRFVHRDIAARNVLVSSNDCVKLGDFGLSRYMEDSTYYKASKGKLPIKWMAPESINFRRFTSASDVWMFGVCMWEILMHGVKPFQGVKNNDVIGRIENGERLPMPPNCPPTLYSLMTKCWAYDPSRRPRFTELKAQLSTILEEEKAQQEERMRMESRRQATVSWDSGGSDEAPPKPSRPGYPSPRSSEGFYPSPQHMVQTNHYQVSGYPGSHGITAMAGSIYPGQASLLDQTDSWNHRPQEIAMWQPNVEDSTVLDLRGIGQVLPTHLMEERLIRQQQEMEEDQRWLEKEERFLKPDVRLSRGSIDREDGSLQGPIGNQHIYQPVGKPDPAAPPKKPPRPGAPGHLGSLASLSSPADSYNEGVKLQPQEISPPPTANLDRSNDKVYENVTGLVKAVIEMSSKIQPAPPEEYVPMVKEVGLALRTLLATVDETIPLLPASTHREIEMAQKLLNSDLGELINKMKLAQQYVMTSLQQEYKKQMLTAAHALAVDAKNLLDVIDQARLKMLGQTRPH
# Sequence of Fibroblast growth factor 2 (Homo sapiens) (P09038 whole entry, looked up): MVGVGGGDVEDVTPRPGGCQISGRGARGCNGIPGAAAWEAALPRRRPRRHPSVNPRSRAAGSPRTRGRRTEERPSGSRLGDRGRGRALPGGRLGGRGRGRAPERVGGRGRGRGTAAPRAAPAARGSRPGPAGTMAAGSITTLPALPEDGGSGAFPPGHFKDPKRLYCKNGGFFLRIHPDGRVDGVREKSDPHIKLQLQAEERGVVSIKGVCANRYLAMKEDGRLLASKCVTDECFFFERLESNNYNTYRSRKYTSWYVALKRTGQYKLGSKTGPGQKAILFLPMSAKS
# Sequence of Torsin-1A (Homo sapiens) (O14656 whole entry, looked up): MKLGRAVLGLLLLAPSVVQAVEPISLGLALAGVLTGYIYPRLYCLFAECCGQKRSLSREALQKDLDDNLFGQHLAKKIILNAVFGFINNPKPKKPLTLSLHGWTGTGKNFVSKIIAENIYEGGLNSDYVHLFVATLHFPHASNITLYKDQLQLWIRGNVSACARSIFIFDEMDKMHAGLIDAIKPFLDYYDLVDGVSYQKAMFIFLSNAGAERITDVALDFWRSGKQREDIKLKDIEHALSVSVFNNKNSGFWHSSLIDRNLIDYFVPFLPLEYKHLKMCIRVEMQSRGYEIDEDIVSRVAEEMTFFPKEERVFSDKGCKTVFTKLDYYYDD
SMILES,composite z-score [1],composite z-score [2],composite z-score [3],composite z-score [4],composite z-score [5],composite z-score [6],z-score [7],composite z-score (Lefty1),composite z-score [8],z-score [9],composite z-score [10],z-score [11],z-score [12],z-score [13],z-score [14],composite z-score [15],composite z-score [16],composite z-score (Torsin-1A (Homo sapiens) [17]),composite z-score (Torsin-1A (Homo sapiens) [18]),composite z-score [19]
C=C[C@@H](COC(C)=O)NS(=O)(=O)c1ccc(Br)cc1,0.188,0.374,0.0776,0.156,0.635,0.617,-0.367,0.283,0.428,-0.823 (inactive),-0.0143,-2.37 (inactive),-0.446 (inactive),0.904 (inactive),0.344 (inactive),0.0981,-0.0589,0.825,0.357,-0.0658
C=C(COC)/C(=C/C[C@@H](OC(=O)c1ccncc1)c1cccc(OCCO)c1)c1cnc2ccccc2c1,2.26,1.17,0.191,0.922,1.48,1.68,0.746,1.64,1.55,-1.68 (inactive),0.381,-8.02 (active),-0.639 (inactive),12.6 (active),0.818 (inactive),2.64,0.248,1.16,2.74,2.3
CC(=O)n1cc(C(O)C2C=CC3C(=O)N(c4ccccc4)C(=O)C3N2Nc2ccccc2)c2ccccc21 (stereo not given),0.917,0.663,0.0901,0.735,1.36,-0.379,-0.282,-0.137,1.27,0.252 (inactive),0.689,-3.34 (inactive),-0.504 (inactive),0.436 (inactive),-0.507 (inactive),0.862,0.426,0.14,1.08,0.497
Cc1ccc(F)cc1S(=O)(=O)N[C@@H]1CCN(Cc2ccc(Oc3ccccc3)cc2)C1,0.258,-0.922,-0.271,0.738,1.03,0.424,0.663,1.09,0.853,0.453 (inactive),-0.123,-4.83 (inactive),0.913 (inactive),0.677 (inactive),0.865 (inactive),-0.235,-0.0403,0.575,0.251,1.07
COCCCNC(=O)[C@]1(Cc2ccccc2CN=[N+]=[N-])N=C(c2ccc(OCCCO)cc2)O[C@@H]1c1ccccc1,2.83,1.19,0.306,0.985,0.547,-0.0864,1.06,0.0167,0.643,0.505 (inactive),0.419,-4.93 (inactive),-0.436 (inactive),-0.0667 (inactive),-0.577 (inactive),0.723,-0.0736,0.214,0.311,-1.07
[N-]=[N+]=NCc1ccccc1C[C@@]1(C(=O)NCCN2CCOCC2)N=C(c2ccc(OCCCO)cc2)O[C@@H]1c1ccccc1N=[N+]=[N-],1.4,1.19,1.05,0.957,0.423,-0.498,-0.183,-0.165,0.963,-5.91 (inactive),0.512,-5.21 (inactive),-0.503 (inactive),0.69 (inactive),-1.46 (inactive),0.408,0.0906,0.5,1.73,-0.492
CN1C(=O)[C@@]2(CCS(=O)(=O)c3ccccc3)N=C(c3ccc(OCCCO)cc3)O[C@H]2c2ccccc21,3.54,1.26,0.582,0.974,1.29,0.394,1.15,0.358,1.01,-0.899 (inactive),0.388,-4.49 (inactive),-0.413 (inactive),0.0918 (inactive),-0.196 (inactive),1.8,-0.0384,1.55,0.397,0.203
Cc1ccc(S[C@]2(C(=O)NC(C)C)CC(=O)N(C3Cc4ccccc4C3)[C@@H]2c2ccc(CO)cc2I)cc1,-0.641,-0.597,-0.602,-0.779,-0.172,0.188,1.37,-2.2,-0.412,0.507 (inactive),-0.511,-1.83 (inactive),-0.0878 (inactive),0.622 (inactive),1.28 (inactive),-0.959,-0.355,-1.49,-0.009,-0.274
COc1ccc([Si](C)(C)[C@H]2[C@H](CCn3cc([C@H](O)c4ccccc4)nn3)O[C@@]3(C(=O)N(Cc4ccc(N5CCC5=O)cc4)c4ccccc43)[C@@H]2C)cc1,0.814,0.578,-0.441,-0.116,1.25,1.47,0.527,1.18,0.264,0.465 (inactive),0.826,-3.89 (inactive),0.572 (inactive),0.31 (inactive),-1.05 (inactive),-0.503,-0.128,0.441,0.489,1.83
O=C1O[C@@H](c2ccccc2)[C@@H](c2ccccc2)N2[C@@H](c3ccccc3OCCO)[C@]3(C(=O)Nc4ccccc43)[C@@H](C(=O)NC[C@H](O)c3ccccc3)[C@H]12,-0.27,1.19,0.682,-0.0424,-0.185,-0.452,0.171,-0.373,-0.545,0.0121 (inactive),-0.123,-6.2 (inactive),-0.668 (inactive),0.209 (inactive),4.03 (inactive),-0.625,-0.149,0.604,0.297,0.0935
